The record followed here is publication PMC7862700, “An all-to-all approach to the identification of sequence-specific readers for epigenetic DNA modifications on cytosine”.

Assay in all cases: DAPPL (digital affinity profiling via proximity ligation, sequencing); 10 mM Tris-HCl pH 7.5, 50 mM NaCl, 1 mM DTT, 4% glycerol, room temperature, 30 min; GST-TFs on glutathione beads, 16-mer random dsDNA library, 0.1% formaldehyde crosslink after washing; high values mean tight binding
What all share (conditions): protein: recombinant; tags: N-terminal GST; dsDNA, one strand shown

One test concerns the target T1, ERF (Homo sapiens, UniProt P50548 1-548).
T1 sequence: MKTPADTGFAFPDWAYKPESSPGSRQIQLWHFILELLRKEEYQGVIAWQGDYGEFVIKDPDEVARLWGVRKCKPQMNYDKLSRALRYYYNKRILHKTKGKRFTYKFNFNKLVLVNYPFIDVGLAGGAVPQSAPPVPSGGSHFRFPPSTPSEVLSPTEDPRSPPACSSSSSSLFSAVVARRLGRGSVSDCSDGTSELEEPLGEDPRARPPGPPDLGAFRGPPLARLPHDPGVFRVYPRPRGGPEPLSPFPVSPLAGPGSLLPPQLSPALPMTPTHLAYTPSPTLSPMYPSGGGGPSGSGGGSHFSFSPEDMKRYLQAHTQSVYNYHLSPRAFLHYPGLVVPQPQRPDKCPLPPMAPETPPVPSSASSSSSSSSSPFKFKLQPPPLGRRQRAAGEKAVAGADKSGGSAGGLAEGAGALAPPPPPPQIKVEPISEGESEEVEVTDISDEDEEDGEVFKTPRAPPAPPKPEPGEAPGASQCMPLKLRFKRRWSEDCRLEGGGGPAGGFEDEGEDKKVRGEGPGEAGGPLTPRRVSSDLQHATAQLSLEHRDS
An outline of the steps:
(§1)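 Human transcription factors carrying a GST fusion were produced in yeast, bound to glutathione beads, tagged with DNA barcodes and pooled together with a tag-only sample. Each pool was held with 200 nmole of a random double-stranded 16-mer DNA library in Tris/NaCl/DTT/glycerol buffer for 30 min at room temperature, then washed, crosslinked in 0.1% formaldehyde, proximity-ligated with BsaI/T4 ligase (1 h, 37 °C), PCR-amplified and sequenced on an Illumina NextSeq500. Binding signal is the read frequency of each hexamer for a given factor divided by its frequency in the tag-only sample.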

The target of a further test is T2, ETV3L (Homo sapiens, UniProt Q6ZN32 1-361).
T2 sequence: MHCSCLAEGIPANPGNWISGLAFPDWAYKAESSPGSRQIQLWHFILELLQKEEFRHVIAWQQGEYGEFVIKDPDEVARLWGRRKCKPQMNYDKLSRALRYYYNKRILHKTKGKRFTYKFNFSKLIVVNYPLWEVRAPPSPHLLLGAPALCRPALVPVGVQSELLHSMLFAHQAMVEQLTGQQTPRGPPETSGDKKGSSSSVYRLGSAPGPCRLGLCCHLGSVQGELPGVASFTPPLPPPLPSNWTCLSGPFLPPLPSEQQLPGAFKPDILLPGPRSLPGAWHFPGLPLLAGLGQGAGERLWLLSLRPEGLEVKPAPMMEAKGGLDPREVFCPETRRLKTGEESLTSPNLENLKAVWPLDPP
The method in brief: as §1

In the next test the target is T3, ETS2 (Homo sapiens, UniProt P15036 1-469).
T3 sequence: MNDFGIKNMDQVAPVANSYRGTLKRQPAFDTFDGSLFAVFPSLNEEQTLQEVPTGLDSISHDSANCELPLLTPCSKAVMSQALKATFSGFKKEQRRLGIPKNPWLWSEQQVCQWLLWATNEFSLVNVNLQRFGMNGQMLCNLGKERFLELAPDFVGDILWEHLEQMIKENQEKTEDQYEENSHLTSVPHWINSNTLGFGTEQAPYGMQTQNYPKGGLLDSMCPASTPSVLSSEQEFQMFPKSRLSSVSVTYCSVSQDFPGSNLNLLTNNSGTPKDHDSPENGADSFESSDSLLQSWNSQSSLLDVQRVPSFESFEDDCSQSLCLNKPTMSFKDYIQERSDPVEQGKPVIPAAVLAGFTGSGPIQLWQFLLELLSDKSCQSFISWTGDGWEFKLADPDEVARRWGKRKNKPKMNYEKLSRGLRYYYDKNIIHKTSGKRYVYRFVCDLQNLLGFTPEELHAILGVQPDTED
An outline of the steps: as §1

The target in a further test is T4, SPDEF (Homo sapiens, UniProt O95238 1-335).
T4 sequence: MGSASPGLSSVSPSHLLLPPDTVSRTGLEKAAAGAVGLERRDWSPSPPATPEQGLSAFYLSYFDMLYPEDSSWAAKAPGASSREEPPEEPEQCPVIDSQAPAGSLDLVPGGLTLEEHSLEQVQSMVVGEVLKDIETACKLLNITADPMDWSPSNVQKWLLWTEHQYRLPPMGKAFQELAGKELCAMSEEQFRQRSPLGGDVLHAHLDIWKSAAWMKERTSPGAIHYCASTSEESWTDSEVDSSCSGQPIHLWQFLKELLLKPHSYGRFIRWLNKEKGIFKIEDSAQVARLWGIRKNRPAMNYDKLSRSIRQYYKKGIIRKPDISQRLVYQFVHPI
The method in brief:
as §1

The target in another test is T5, ETV7 (Homo sapiens, UniProt Q9Y603 1-341).
T5 sequence: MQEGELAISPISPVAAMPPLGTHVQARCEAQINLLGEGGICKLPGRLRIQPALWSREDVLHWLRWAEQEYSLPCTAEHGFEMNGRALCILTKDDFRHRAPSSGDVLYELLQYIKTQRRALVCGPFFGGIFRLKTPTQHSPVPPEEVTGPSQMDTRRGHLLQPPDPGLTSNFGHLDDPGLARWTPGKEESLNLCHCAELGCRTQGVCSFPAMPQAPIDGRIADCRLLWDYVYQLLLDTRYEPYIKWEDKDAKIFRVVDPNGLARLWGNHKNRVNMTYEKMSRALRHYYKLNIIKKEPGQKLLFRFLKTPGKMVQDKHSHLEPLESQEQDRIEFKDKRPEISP
An outline of the steps: as §1

The target of the next test is T6, ELF5 (Homo sapiens, UniProt Q9UKW6-2 1-255).
T6 sequence: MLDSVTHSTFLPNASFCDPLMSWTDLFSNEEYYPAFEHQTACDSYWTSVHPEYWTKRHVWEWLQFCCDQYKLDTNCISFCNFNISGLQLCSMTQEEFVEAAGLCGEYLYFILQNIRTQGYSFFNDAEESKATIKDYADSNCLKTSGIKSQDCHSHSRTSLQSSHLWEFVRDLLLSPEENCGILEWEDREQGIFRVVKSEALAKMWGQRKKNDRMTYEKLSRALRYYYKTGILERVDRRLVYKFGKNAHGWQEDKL
An outline of the steps:
as §1

Another test deals with T7, ETV3 (Homo sapiens, UniProt P41162-2 1-143).
T7 sequence: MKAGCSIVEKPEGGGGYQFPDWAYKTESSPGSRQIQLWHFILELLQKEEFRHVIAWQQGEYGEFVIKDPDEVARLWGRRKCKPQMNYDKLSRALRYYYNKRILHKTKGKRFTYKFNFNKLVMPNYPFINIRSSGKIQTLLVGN
An outline of the steps: as §1

In another test the target is ETV6 (Homo sapiens, UniProt P41212 1-452). The method in brief:
as §1

Sequence of ETV6 (P41212 whole entry): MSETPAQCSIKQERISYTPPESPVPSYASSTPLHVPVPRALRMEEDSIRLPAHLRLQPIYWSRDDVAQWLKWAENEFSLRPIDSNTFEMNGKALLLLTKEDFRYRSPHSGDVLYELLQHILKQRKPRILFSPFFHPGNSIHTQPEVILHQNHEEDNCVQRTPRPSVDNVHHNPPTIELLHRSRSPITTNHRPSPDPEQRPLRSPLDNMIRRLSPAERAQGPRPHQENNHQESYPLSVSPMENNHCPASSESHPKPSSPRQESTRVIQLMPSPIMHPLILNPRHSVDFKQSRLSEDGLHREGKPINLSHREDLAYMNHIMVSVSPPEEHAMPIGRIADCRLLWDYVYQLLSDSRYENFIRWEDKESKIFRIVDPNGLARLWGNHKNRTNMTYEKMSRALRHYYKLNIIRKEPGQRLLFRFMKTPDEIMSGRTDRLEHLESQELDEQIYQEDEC

TATAGC: the binding signal with ERF was 1.24 fold enrichment (6-mer frequency, TF over GST control); with ETV3L, 1.25 fold enrichment (6-mer frequency, TF over GST control); in the test with ETS2, 1.18 fold enrichment (6-mer frequency, TF over GST control); in the test with SPDEF, 1.18 fold enrichment (6-mer frequency, TF over GST control); with ETV7, 1.19 fold enrichment (6-mer frequency, TF over GST control); with ELF5, 1.13 fold enrichment (6-mer frequency, TF over GST control). For the same sequence, the binding signal in the test with ETV3 was 1.2 fold enrichment (6-mer frequency, TF over GST control); with ETV6 it was 1.15 fold enrichment (6-mer frequency, TF over GST control).
For the sequence GAAGCT, the binding signal was 1.59 fold enrichment (6-mer frequency, TF over GST control) in the test with ERF; 1.58 fold enrichment (6-mer frequency, TF over GST control) in the test with ETV3L; 1.54 fold enrichment (6-mer frequency, TF over GST control) with ETS2; 1.51 fold enrichment (6-mer frequency, TF over GST control) in the test with SPDEF; 1.54 fold enrichment (6-mer frequency, TF over GST control) with ETV7; 1.71 fold enrichment (6-mer frequency, TF over GST control) in the test with ELF5. Further, the binding signal was 1.75 fold enrichment (6-mer frequency, TF over GST control) with ETV3 and 1.59 fold enrichment (6-mer frequency, TF over GST control) with ETV6.
As to CCTCCG, the binding signal with ERF was 1.41 fold enrichment (6-mer frequency, TF over GST control); with ETV3L, 1.65 fold enrichment (6-mer frequency, TF over GST control); with ETS2, 1.31 fold enrichment (6-mer frequency, TF over GST control); with SPDEF, 1.36 fold enrichment (6-mer frequency, TF over GST control); with ETV7, 1.2 fold enrichment (6-mer frequency, TF over GST control); in the test with ELF5, 1.35 fold enrichment (6-mer frequency, TF over GST control). The binding signal with ETV3 was 1.3 fold enrichment (6-mer frequency, TF over GST control); with ETV6, 1.31 fold enrichment (6-mer frequency, TF over GST control).
Regarding TCCCGT, the binding signal in the test with ERF was 1.4 fold enrichment (6-mer frequency, TF over GST control); with ETV3L, 1.29 fold enrichment (6-mer frequency, TF over GST control); with ETS2, 1.34 fold enrichment (6-mer frequency, TF over GST control); with SPDEF, 1.44 fold enrichment (6-mer frequency, TF over GST control); in the test with ETV7, 1.32 fold enrichment (6-mer frequency, TF over GST control); in the test with ELF5, 1.6 fold enrichment (6-mer frequency, TF over GST control). In addition, the binding signal with ETV3 was 1.27 fold enrichment (6-mer frequency, TF over GST control); in the test with ETV6, 1.3 fold enrichment (6-mer frequency, TF over GST control).
With ATGTAC, the binding signal with ERF was 1.19 fold enrichment (6-mer frequency, TF over GST control); in the test with ETV3L it was 1.32 fold enrichment (6-mer frequency, TF over GST control); with ETS2 it was 1.42 fold enrichment (6-mer frequency, TF over GST control); with SPDEF it was 1.67 fold enrichment (6-mer frequency, TF over GST control); with ETV7, 1.41 fold enrichment (6-mer frequency, TF over GST control); with ELF5, 1.28 fold enrichment (6-mer frequency, TF over GST control). The binding signal was 1.19 fold enrichment (6-mer frequency, TF over GST control) with ETV3 and 1.32 fold enrichment (6-mer frequency, TF over GST control) in the test with ETV6.
Take CATCGA: the binding signal with ERF was 1.16 fold enrichment (6-mer frequency, TF over GST control); with ETV3L it was 1.21 fold enrichment (6-mer frequency, TF over GST control); with ETS2, 1.15 fold enrichment (6-mer frequency, TF over GST control); with SPDEF, 1.04 fold enrichment (6-mer frequency, TF over GST control); with ETV7, 1.13 fold enrichment (6-mer frequency, TF over GST control); in the test with ELF5, 1.05 fold enrichment (6-mer frequency, TF over GST control). Moreover, the binding signal was 1.08 fold enrichment (6-mer frequency, TF over GST control) with ETV3 and 1.01 fold enrichment (6-mer frequency, TF over GST control) in the test with ETV6.
With TTGGCC, the binding signal was 1.08 fold enrichment (6-mer frequency, TF over GST control) with ERF; 1.09 fold enrichment (6-mer frequency, TF over GST control) with ETV3L; 1.01 fold enrichment (6-mer frequency, TF over GST control) with ETS2; 1.06 fold enrichment (6-mer frequency, TF over GST control) with SPDEF; 1.12 fold enrichment (6-mer frequency, TF over GST control) with ETV7; 1.02 fold enrichment (6-mer frequency, TF over GST control) with ELF5. The binding signal is 1.05 fold enrichment (6-mer frequency, TF over GST control) in the test with ETV3 and 1.05 fold enrichment (6-mer frequency, TF over GST control) with ETV6.
